Assay outcomes: PubChem BioAssay, several laboratories
SKKanGAS inh: inhibitors of SKKanGAS S. pyogenes growth in kanamycin (SK-promoter or general growth effect); inhibition, % at 7.5 µM; BacTiter-Glo, 6 h; 300,000 compounds, 1.3% hits; AID 1662;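 active = mean replicate score, as percent of positive control median, at least 50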;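 also: strain carries kanamycin resistance gene driven by streptokinase promoter and grows in 40 µg/ml kanamycin; loss of luminescence reflects streptokinase promoter inhibition or plain growth inhibition; 0% = median of DMSO wells and 100% = positive control at its reference dose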
PfHsp90 set2: reduces growth (ATP signal) of yeast expressing P. falciparum Hsp90. S. cerevisiae expressing PfHsp90, BacTiter-Glo ATP, 48 h; yeast lacking PDR1 and PDR3 efflux regulators. inhibition, % at 9.4 µM. 310,000 compounds, 0.32% hits. AID 504621;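 active = every replicate shows inhibition above about 80%, whatever the replicate mean, limit read from the data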;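 also: 0% = DMSO neutral controls and 100% = 20 µM radicicol positive controls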
NALP3 yeast inh: inhibitors of NALP3 inflammasome in yeast; Yeast reconstituted NLRP3/ASC/caspase-1, beta-gal luminescence, 24 h; inhibition, % at 10 µM; 330,000 compounds, 0.39% hits;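 active = inhibition of 50% or more; inactive = inhibition below 50%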;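 also: plate controls were induced DMSO wells for no effect and uninduced yeast grown without galactose for full effect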
TIM10 inh: TIM10 yeast growth inhibition; 330,000 compounds, 1.4% hits; AID 463195; S. cerevisiae TIM10 strain growth, BacTiter-Glo luminescence, 24 h; inhibition, % at 10 µM;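 active = inhibition of 40% or more at the single tested concentration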;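 also: wild-type TIM10 isogenic control strain grown at permissive 25 °C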
tim23-1 inh: tim23-1 yeast growth inhibition; S. cerevisiae tim23-1 growth, BacTiter-Glo luminescence, 24 h; inhibition, % at 20 µM; 330,000 compounds, 1.3% hits;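 active = growth inhibition of the mutant yeast at or above 50%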;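 also: temperature-sensitive mutant grown at 25 °C; plate controls were DMSO-treated mutant yeast for no effect and medium wells lacking yeast for full effect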
tim10-1 inh: inhibits growth of tim10-1 mutant yeast. inhibition, % at 20 µM. AID 463190. 330,000 compounds, 2.2% hits. S. cerevisiae tim10-1 ts strain growth, BacTiter-Glo, 24 h;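 active = inhibition of at least 40%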;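 also: mutant grown at 25 °C; 0% = DMSO wells with yeast and 100% = wells holding no yeast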
tim10-1 confirm: confirmation of tim10-1 mutant yeast growth inhibitors; AID 463213; 7,400 compounds, 56% hits; shares compounds with tim10-1 inh; inhibition, % at 20 µM; S. cerevisiae tim10-1 ts strain growth, BacTiter-Glo, 24 h;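 active = inhibition of yeast growth at or above a set limit in either of two repeat tests at 20 µM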;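 also: tim10-1 mutant grown at permissive 25 °C to find synthetic lethal compounds; 0% = DMSO yeast wells and 100% = medium wells without yeast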
tim10 confirm: confirmation of TIM10 yeast growth inhibitors; shares compounds with TIM10 inh; S. cerevisiae tim10 strain growth, BacTiter-Glo luminescence, 24 h; inhibition, % at 10 µM; 4,600 compounds, 63% hits;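 active = inhibition of yeast growth at or above a set limit in either of two replicates at 10 µM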;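 also: this counterscreen used the strain with wild-type TIM10; 0% = yeast with DMSO and 100% = medium wells lacking yeast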
tim23-1 conf: tim23-1 yeast growth inhibition, confirmed. shares compounds with tim23-1 inh. S. cerevisiae tim23-1 growth, BacTiter-Glo luminescence, 24 h. inhibition, % at 20 µM. 4,400 compounds, 83% hits;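 active = inhibition above about 39% in either of two replicate wells at 20 µM, limit read from the data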;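 also: temperature-sensitive tim23-1 mutant grown at 25 °C; 0% = DMSO wells with yeast and 100% = medium wells without yeast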
Active calls of the source: *; / = not tested or not shown. Compounds with a hit are over-represented: about 4.6% of the library has one in this group of screens.

SMILES	SKKanGAS inh	PfHsp90 set2	NALP3 yeast inh	TIM10 inh	tim23-1 inh	tim10-1 inh	tim10-1 confirm	tim10 confirm	tim23-1 conf
N#C/C(=C\c1cccnc1)C(=O)NC1CCCCC1	15.6	12.9	3.5	65.2*	70.2*	57.7*	40.8*	-17.9	70.1*
CC(=O)c1c(C)[nH]c(C(=O)NC(C)c2ccccc2)c1C (stereo not given)	14.0	-5.2	-1.8	-1.2	9.7	15.9	/	/	/
CCOC(=O)/C(=C/c1ccc(OC(=O)c2ccccc2)cc1)C(C)=O	2.7	106.1*	34.4	76.8*	88.8*	46.6*	64.3*	-19.7	52.6*
CN(C)c1ccc(N=Nc2nc3ccccc3n2C)cc1	13.0	-30.2	36.5	81.9*	86.5*	64.6*	74.2*	73.2*	82.2*
Cc1cccc(NC(=O)/C(C#N)=C\c2cccnc2)c1	1.2	-7.0	21.5	65.8*	79.0*	67.4*	55.6*	58.9*	77.6*
O=C(COC(=O)c1ccc([N+](=O)[O-])o1)NCc1ccc2c(c1)OCO2	/	18.5	14.2	-152.9	-16.5	-196.9	/	/	/
OC(COC(c1ccccc1)c1ccccc1)CN1CCc2ccccc2C1 (stereo not given)	-4.3	1.1	9.4	13.5	6.5	14.9	/	/	/
Cc1ccc(C(=O)/C=C/c2ccc3ncccc3c2)cc1	-2.8	-1.1	36.2	51.6*	68.9*	52.6*	52.3*	50.3*	46.8*
O=C(CSc1ccc(Cl)cc1)NC1=NN(c2ccccc2)C(=O)C1	77.5*	7.6	18.9	10.8	62.8*	48.5*	16.9	/	-12.0
O=C1CN(c2ccccc2)C(=S)N1c1ccccc1	-5.5	-18.6	12.6	4.3	42.3	18.4	/	/	/
Cc1ccc(C)c(NC(=O)C2CCCN2C(=O)NC2CCCCC2)c1 (stereo not given)	1.8	-1.1	-4.9	1.5	4.3	9.2	/	/	/
COc1ccc(C(=O)/C=C/C(=O)N(CC(=O)NC2CCCCC2)CC2CCCO2)c(O)c1 (stereo not given)	-35.9	4.4	10.3	48.7*	50.7*	46.5*	56.4*	51.9*	60.2*
CCOc1cc(OCC)cc(C(=O)NC(=S)Nc2cccc(C(F)(F)F)c2)c1	30.3	/	20.1	-27.2	13.2	1.9	/	/	/
O=C(c1ccccc1)C(CCC(CN1CCOCC1)C(=O)c1ccccc1)CN1CCOCC1 (stereo not given)	-7.6	11.5	41.0	60.0*	52.6*	53.8*	48.5*	67.9*	46.6*
O=C1C2C(c3ccccc3)CC=CC2[C@H](c2ccc(C(F)(F)F)cc2)N1Cc1ccccc1 (stereo not given in full)	25.0	-13.1	11.7	74.8*	65.2*	66.0*	52.0*	44.0*	66.3*
Cc1cc(NC(=O)/C=C/c2ccc(Cl)cc2)no1	-1.8	0.5	49.7	28.3	-0.6	4.6	/	/	/
O=C(COc1ccc(Br)cc1Cl)NC(=O)NC1CCCC1	/	-68.3	4.6	25.8	56.0*	41.5*	40.9*	/	54.6*
S=c1[nH]nc(-c2ccncc2)n1/N=C/C(Cl)=C\c1ccccc1	11.8	-28.7	22.5	66.7*	58.3*	55.7*	49.5*	57.7*	48.2*
O=C(Nc1ncc(Br)s1)C(Cc1ccccc1)n1cccc1 (stereo not given)	17.8	39.5	-5.2	57.5*	66.7*	63.2*	54.4*	56.7*	53.8*
O=C1/C(=C\c2ccncc2)SC(=S)N1C1CCCCC1	3.4	-17.3	14.8	27.3	51.7*	43.5*	22.9	/	42.2*
O=c1[nH]nc(-c2ccccc2)cc1-c1ccccc1	-3.9	-32.8	19.5	22.4	29.1	16.5	/	/	/
CCCCCCCCCCOC(=O)Cn1c(COc2ccc(Cl)cc2)[n+](C)c2ccccc21	108.4*	106.1*	18.1	54.9*	91.6*	96.6*	92.4*	53.6*	90.8*
CCCCn1c(CCNC(=O)c2ccco2)nc2ccccc21	-2.5	-5.6	7.3	1.9	7.1	10.7	/	/	/
CCN(CC)Cc1nc2c(c(=O)[nH]1)C1(CCCCC1)Cc1ccccc1-2	1.6	-13.7	-22.6	50.4*	50.2*	41.4*	41.1*	46.9*	40.0*
COc1ccccc1N1CCN(C(=O)CN2C(=O)c3ccccc3S2(=O)=O)CC1	10.7	-6.0	8.1	-24.7	-0.2	-0.2	/	/	/
SMILES	SKKanGAS inh	PfHsp90 set2	NALP3 yeast inh	TIM10 inh	tim23-1 inh	tim10-1 inh	tim10-1 confirm	tim10 confirm	tim23-1 conf
COc1ccc2[nH]c(C)c(CCNC(=S)Nc3cc(C)ccc3C)c2c1	-0.5	16.6	10.7	-7.7	-8.3	3.2	/	/	/
CC(=O)Oc1cccc(/C=C2\Sc3ccccc3C2=O)c1	-2.2	6.5	20.0	33.0	86.2*	43.6*	47.5*	/	85.4*
COc1ccc2[nH]c(=O)c(CN(c3ccc(C)c(C)c3)S(C)(=O)=O)cc2c1	-9.0	-10.5	5.2	-2.0	17.3	3.0	/	/	/
COc1ccc(C(=O)N/N=C\c2coc3ccc(Cl)cc3c2=O)cc1	1.8	-1.6	12.2	33.0	83.7*	44.2*	-4.2	/	74.6*
CCOC(=O)COc1ccc(/C=C2\NC(=S)N(CC)C2=O)cc1	-11.3	43.7	2.3	18.4	27.2	40.0	25.4	/	/
COc1ccc(C(=O)c2coc3c2C(=O)C(=O)c2ccccc2-3)cc1	57.8*	12.2	24.6	94.4*	85.2*	94.5*	92.9*	96.5*	92.7*
CCc1c(O)cc2n(c1=O)-c1ccc(Cl)cc1C2(C)C	19.5	-3.9	5.9	42.0*	52.1*	44.2*	34.1*	-17.0	49.2*
S=c1[nH]nc(-c2ccccc2)n1/N=C/c1ccc(Cl)cc1	4.6	-17.1	/	/	/	/	/	/	/
COc1cccc(-c2nc(NC(C)C)c3ccccc3n2)c1O	4.9	/	7.2	26.6	54.8*	56.9*	45.3*	/	51.5*
O=c1oc(-c2ccco2)nc2c1cnn2-c1ccccc1	6.8	-0.1	19.0	27.5	63.9*	48.5*	34.8*	/	66.7*
O=C(COC(=O)c1cccc(S(=O)(=O)N2CCOCC2)c1)NCCc1ccccc1	3.2	7.3	12.1	2.2	-11.2	4.4	/	/	/
O=C(c1ccccc1)c1coc2c1C(=O)c1ccccc1C2=O	13.4	-13.5	33.6	72.8*	66.3*	81.5*	76.0*	68.7*	79.3*
COc1ccc(C(=O)/C(=C/c2cccs2)c2nc3ccccc3o2)cc1	16.5	-12.3	23.2	43.3*	52.6*	49.5*	41.9*	-15.0	54.2*
COc1ccccc1N1CCN(C(=O)c2sc3nc(-c4ccccc4)cn3c2C)CC1	27.6	-2.9	24.9	33.4	43.9	37.8	/	/	/
